# Shn3 inh set2: reduction of Shn3 3'UTR firefly luciferase signal, primary screen, Schnurri-3 inhibitor project, cell-based, Clone20 osteoblasts, set 2 | Clone20 osteoblast Shn3 3'UTR firefly luciferase, 24 h | inhibition, % at 12.5 µM | actives 0.52% (n = 360,000) | AID 588674, 2011;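 active means mean inhibition of at least 75% with every replicate also reaching 75%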;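 further: 0% = median of neutral control wells and 100% = pilot-screen positive control compound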
# Jurkat NFkB inh: inhibitors of induced NF-kB luciferase reporter, primary screen, TCR NF-kB activation inhibitor project, cell-based, luminescence, uHTS. inhibition, % at 4 µM. actives 0.53% (n = 330,000). Jurkat, PMA/ionomycin-induced NF-kB luciferase reporter; in the data active means inhibition above about 50%
# 697 NFkB inh: inhibitors of PMA/ionomycin-induced NF-kB reporter, 697 cells, primary screen, B-cell NF-kB inhibitor project, cell-based, luminescence, uHTS; inhibition, % at 4 µM; 697 B-cell NF-kB luciferase reporter, 16 h; actives 0.33% (n = 330,000); in the data active means inhibition above about 35%
# Mdm2 MdmX PPI: inhibitors of human Mdm2-MdmX association, primary screen, cell-based, luminescence, split luciferase, SaOS-2, uHTS; Protein Mdm4 (Homo sapiens) + E3 ubiquitin-protein ligase Mdm2 (Homo sapiens), …; SaOS-2 split-luciferase Mdm2/MdmX complementation; inhibition, % at 8 µM; actives 3% (n = 330,000);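 active means inhibition of at least 50% at 8 µM in the primary screen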
# Target sequence (O15151 whole entry, looked up): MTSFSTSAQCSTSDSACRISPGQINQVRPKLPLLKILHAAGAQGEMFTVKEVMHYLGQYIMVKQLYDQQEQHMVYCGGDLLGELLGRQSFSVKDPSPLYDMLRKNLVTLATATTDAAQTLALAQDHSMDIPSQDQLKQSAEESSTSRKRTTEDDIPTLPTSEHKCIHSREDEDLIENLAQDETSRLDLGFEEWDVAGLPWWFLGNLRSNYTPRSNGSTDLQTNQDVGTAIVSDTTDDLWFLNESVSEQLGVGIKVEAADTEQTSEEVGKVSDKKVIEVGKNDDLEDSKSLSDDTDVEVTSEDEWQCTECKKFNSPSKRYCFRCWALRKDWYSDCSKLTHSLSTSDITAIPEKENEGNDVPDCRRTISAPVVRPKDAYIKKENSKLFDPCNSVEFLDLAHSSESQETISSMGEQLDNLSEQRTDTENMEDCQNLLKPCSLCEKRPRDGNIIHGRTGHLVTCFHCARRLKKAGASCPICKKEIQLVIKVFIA
# Target sequence (Q00987 whole entry, looked up): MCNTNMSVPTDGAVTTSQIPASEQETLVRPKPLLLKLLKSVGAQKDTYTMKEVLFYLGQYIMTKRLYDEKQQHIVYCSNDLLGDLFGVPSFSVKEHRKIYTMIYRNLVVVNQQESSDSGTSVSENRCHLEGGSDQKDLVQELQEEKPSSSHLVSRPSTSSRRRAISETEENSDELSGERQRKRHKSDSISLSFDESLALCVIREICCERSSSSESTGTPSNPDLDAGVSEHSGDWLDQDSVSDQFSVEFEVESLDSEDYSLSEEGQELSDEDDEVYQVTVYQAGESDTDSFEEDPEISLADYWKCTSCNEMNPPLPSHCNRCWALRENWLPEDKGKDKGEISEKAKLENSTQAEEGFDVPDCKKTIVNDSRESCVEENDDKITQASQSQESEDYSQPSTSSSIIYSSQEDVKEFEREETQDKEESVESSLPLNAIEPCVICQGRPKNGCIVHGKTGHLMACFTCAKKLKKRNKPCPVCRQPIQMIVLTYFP
# Gli-Sufu antag: Gli-Sufu pathway antagonists, primary screen, luciferase luminescence, Sufu-KO-LIGHT cells, uHTS. Sufu-KO-LIGHT fibroblasts, Gli luciferase reporter luminescence. inhibition, % at 5 µM. actives 0.74% (n = 340,000). AID 588413, 2011;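 active means inhibition above about 55%, limit read from the data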;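 further: 0% = DMSO-treated cells and 100% = wells with medium but no cells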
# Mdm2 MdmX conf: Mdm2-MdmX complex disruptors, retested hits, confirmation, luminescence, single concentration; Mdm2-MdmX binding, luminescent assay; inhibition, % at 8 µM; actives 55% (n = 10,000); shares compounds with Mdm2 MdmX PPI; AID 489028, 2010; in the data active means inhibition above about 40%
# FLuc counter: full-length luciferase signal inhibition, confirmation, counter-screen for Mdm2/MdmX interaction inhibitor project, cell-based, single concentration, SaOS-2; inhibition, % at 8 µM; shares compounds with Mdm2 MdmX PPI; SaOS-2 full-length luciferase counterscreen, luminescence; actives 77% (n = 6,200);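 active means mean inhibition at 8 µM reaching about 37%, which flags the compound as non-specific, limit read from the data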;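 further: p53-null SaOS-2 cells with luciferase driven by a doxycycline-inducible promoter; compound on cells about two nights before reading with doxycycline added after day one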
# An asterisk follows results filed as active; . = no result shown. Hits are enriched below; roughly 3.8% of the tested compounds scored in any of these assays.
SMILES,Shn3 inh set2,Jurkat NFkB inh,697 NFkB inh,Mdm2 MdmX PPI,Gli-Sufu antag,Mdm2 MdmX conf,FLuc counter
CN(C)N1C(N)=C(C#N)C(c2cccc3ccccc23)C2=C1CC(c1ccccc1)CC2=O (centres undefined),18,22,-23,64*,12,63*,42*
COc1ccccc1N1CCN(CC(=O)c2c(C)[nH]c3ccccc23)CC1,21,16,16,0,-6,.,.
Nc1nc(C2CC2)c(Sc2sc(N)nc2C2CC2)s1,4,-4,-105,51*,-1,38,119*
CCCCn1c(=N)n(CC(=O)c2ccc(Br)s2)c2ccccc21,58,12,-12,97*,8,59*,53*
CCOc1cc(-c2cc(-c3ccc(N)cc3)nc(N)c2C#N)ccc1O,20,-11,26,51*,2,26,124*
O=C(CN(C(=O)c1ccccc1Cl)N1C(=O)CCCC1=O)c1ccc(Cl)cc1,.,4,10,9,1,.,.
COc1ccc(C(=O)/C=C/C(=O)N(Cc2ccc3c(c2)OCO3)C(C(=O)NC2CCCCC2)c2ccncc2)c(O)c1 (centres undefined),-7,-9,6,26,8,.,.
COc1ccc(-c2cnc(C(O)c3ccc(CN4CCCCC4)cc3)[nH]2)cc1 (centres undefined),16,.,.,.,.,.,.
O=c1cc(-c2ccccc2Cl)oc2c(NS(=O)(=O)c3cc(Cl)cc(Cl)c3O)ccc(O)c12,1,-10,-13,98*,16,83*,43*
CCN(C(=O)c1cc2c(=O)[nH]c3ccc(C)cc3c2s1)c1cccc(C)c1,-25,44,-32,50,-2,52*,64*
O=C(c1ccc(S(=O)(=O)Cc2ccccc2Cl)c([N+](=O)[O-])c1)N1CCN(c2ccccn2)CC1,-3,4,23,75*,15,64*,39*
NC(=O)c1cc(S(=O)(=O)NCCCc2ccccc2)cs1,8,9,-1,-10,6,.,.
COC(=O)c1c(N2C(=O)[C@H]3[C@@H](C2=O)[C@]2(C(=O)Nc4ccc(C)cc42)N2CCC[C@@H]32)sc(C)c1C,.,3,-1,10,.,.,.
CC(C)NC(=O)C(=O)NCCCN1CCOCC1,-7,-8,-2,-58,4,.,.
Cc1ccc(NC(=O)COC(=O)/C=C/c2c(C)nn(-c3ccc(F)cc3)c2Cl)cc1F,-32,5,-2,52*,-5,3,.
COc1ccc(C(O)c2ncc(-c3ccccc3)[nH]2)c(OC)c1 (centres undefined),-18,.,.,.,.,.,.
CCOC(=O)c1[nH]c2c(c1C)C(=O)CC(c1ccc(OC)c(OC)c1)C2 (centres undefined),-5,-8,-12,6,9,.,.
Cc1nn(-c2ccccc2Cl)c(Cl)c1/C=N/Nc1cccc(C(=O)O)c1,62,-29,-165,73*,-267,83*,124*
COc1ccc(C(=O)NC2(C(F)(F)F)NC(=O)N(CCCc3ccccc3)C2=O)cc1OC (centres undefined),16,-5,-6,5,37,.,.
O=C(/C=C/c1ccco1)NC(=S)Nc1cccc(-c2nc3ccccc3o2)c1,2,39,-33,59*,-9,53*,92*
Cn1cc(CN2CCCC(C(=O)Nc3cccc(-c4cc5ccccc5[nH]4)c3)C2)cn1 (centres undefined),5,12,23,60*,14,15,.
O=C(O)c1ccsc1Cc1cccs1,-15,.,.,.,.,.,.
CC(C)Cn1c(N)c(C(=O)COC(=O)c2c(O)c(Cl)cc(Cl)c2Cl)c(=O)n(C)c1=O,6,-17,16,10,-8,.,.
CCOc1ccc(N(C(=O)/C=C/C(=O)Nc2cc(C)on2)C(C(=O)NC2CCCC2)c2ccccc2C)cc1 (centres undefined),5,13,1,81*,3,77*,27
COc1ccc(OC)c(S(=O)(=O)NC(=O)C2(C)CCN2C(=O)Cc2ccccc2Cl)c1 (centres undefined),0,.,.,.,.,.,.
SMILES,Shn3 inh set2,Jurkat NFkB inh,697 NFkB inh,Mdm2 MdmX PPI,Gli-Sufu antag,Mdm2 MdmX conf,FLuc counter
CN(C)/C=C/C(=O)c1ccc2noc(-c3cccc(F)c3)c2c1,-7,-15,-6,53*,31,26,.
CCOC(=O)c1sc(NC(=S)NC(=O)c2ccccc2Cl)c(C(=O)OCC)c1C,10,-2,8,25,-5,.,.
COc1ccc(NC(=O)CN(C)C(=O)c2c(-c3ccccc3Cl)noc2C)cc1,-3,1,13,9,-9,.,.
COC(=O)C(Cc1c[nH]c2ccccc12)NC(=O)c1cccs1 (centres undefined),17,-34,-25,-1,2,.,.
CCN(c1cccc(C)c1)S(=O)(=O)c1cn(CC(=O)OC)c2ccc([N+](=O)[O-])cc12,11,-8,-20,9,4,.,.
CSc1nc(N(C)NC(=O)c2ccc(Cl)cc2)c2ccccc2n1,4,43,-23,62*,25,56*,88*
CCc1cccc(OCC2Cn3c(nc4c3c(=O)[nH]c(=O)n4C)O2)c1 (centres undefined),20,-2,11,26,-3,.,.
CCOC(=O)c1ccc(NC(=O)Nc2cccc(C)n2)cc1,32,-15,-18,57*,-26,-10,.
CC1(C)CC(=O)C2=C(C1)OC1=C(C(=O)CC(C)(C)C1)C2c1ccc(O)cc1O,94*,-3,15,100*,0,83*,50*
OC(CNCc1ccc(-c2ccccc2)cc1)c1ccccc1 (centres undefined),-7,39,17,53*,-3,58*,27
COc1c(Br)cc([N+](=O)[O-])c(OC)c1C(=O)NC(=O)Nc1cc(Cl)cc(Cl)c1,5,30,-40,85*,2,79*,85*
O=C(COc1ccc(-c2ccccc2)cc1)N1CCN(S(=O)(=O)Cc2ccccc2)CC1,46,22,-29,57*,-25,59*,75*
O=C(CC1S/C(=N/N=C/C=C/c2ccccc2)NC1=O)Nc1ccc(Cl)c(Cl)c1 (centres undefined),13,2,-6,63*,-7,12,.
COc1cc(/C=N/NC(=O)c2ccc(COc3cc(C)ccc3C(C)C)cc2)cc(OC)c1O,10,3,-144,27,21,.,.
Cc1cc(C)c2sc(NNC(=O)c3ccc(S(=O)(=O)N4CCc5ccccc5C4)cc3)nc2c1,96*,29,-47,83*,26,85*,42*
O=C(COC(=O)c1ccc(F)cc1F)NC(=O)Nc1ccc2c(c1)OCCO2,-15,-19,-14,-24,-10,.,.
O=c1[nH]c(/C=C/c2ccc(OC(F)F)cc2)nc2c1cnn2-c1ccccc1,10,5,-9,66*,-5,-1,.
O=[N+]([O-])c1ccccc1S(=O)(=O)N1CCN(Cc2ccsc2)CC1,1,0,0,13,8,.,.

# Source: PubChem BioAssay
